Screening data deposited in PubChem BioAssay by National Center for Advancing Translational Sciences (NCATS).
RORgamma inh: blocks mouse ROR gamma transcriptional activity; P51450; Drosophila S2 Gal4-RORgamma UAS-luciferase reporter, 20 h; Potency, µM (series often up to 53.6 µM), for the others: at the top dose activity change, negative = inhibition, hits mostly inhibitors; hit rate 5.4% among 310,000; AID 2551; note: % is set by controls: 0 for no effect and ±100 for the full control effect; nearly all actives have a fitted effect of over 60% in size
Target sequence (P51450 whole entry, looked up, the tested form may be a part): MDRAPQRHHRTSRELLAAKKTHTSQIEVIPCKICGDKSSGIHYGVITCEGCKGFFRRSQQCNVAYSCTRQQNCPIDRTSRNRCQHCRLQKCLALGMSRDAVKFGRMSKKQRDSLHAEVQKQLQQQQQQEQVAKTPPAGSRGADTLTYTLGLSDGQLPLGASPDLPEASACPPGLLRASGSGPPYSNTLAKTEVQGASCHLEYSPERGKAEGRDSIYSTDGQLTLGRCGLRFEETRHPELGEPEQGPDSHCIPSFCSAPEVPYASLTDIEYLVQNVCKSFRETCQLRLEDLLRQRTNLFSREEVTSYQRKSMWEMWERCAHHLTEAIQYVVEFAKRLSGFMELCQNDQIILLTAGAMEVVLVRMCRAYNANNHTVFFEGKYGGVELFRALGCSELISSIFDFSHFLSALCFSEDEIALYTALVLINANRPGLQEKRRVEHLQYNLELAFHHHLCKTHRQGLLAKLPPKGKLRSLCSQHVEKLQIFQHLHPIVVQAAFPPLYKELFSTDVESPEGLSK
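A Gal4/UAS one-hybrid system in insect cells: metallothionein-promoter Gal4–ROR gamma fusion plus Photinus luciferase reporter. Copper sulfate 700 uM final, 20 hr ambient incubation, luminescent detection after 10 min with reagent.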
ELG1 DNA repair: blocks ELG1-dependent DNA repair in HEK293T cells; Potency, µM (doses to about 46.1 µM), without a hit: at the top dose activity change, negative = inhibition, most hits filed as inhibitors; HEK293T ELG1-luciferase reporter, luminescence, 16 h; DNA damage induced by 5-fluorouridine; AID 504467; hit rate 2.3% among 330,000; note: % is set by controls: 0 for no effect and ±100 for the full control effect; nearly all actives have a fitted effect of over 55% in size
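Step one: seed 2,000 cells per well. Step two: pin-transfer compound or DMSO alongside 5-fluorouridine. Step three: incubate 16 hr, 37 °C, 5% CO2. Step four: add ONE-Glo, wait 30 min, read luminescence.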
MCF10A rereplic: inducers of DNA re-replication in MCF 10A breast cells. MCF 10A DNA re-replication, Hoechst nuclear intensity, 48 h. Potency, µM (highest dose often 46.1 µM), for the others: at the highest dose activity, positive = re-replication, actives largely listed as activators. hit rate 2.9% among 350,000; note: % of control where 0% means no effect; nearly all actives have a fitted effect of over 50% in size
Gal4-VP16 FLuc: counter-screen for ROR gamma inhibitors: Gal4-VP16 reporter; hit rate 3.5% among 310,000; Potency, µM (series often up to 53.6 µM), for inactives: top-dose activity, negative = inhibition, actives largely listed as inhibitors; Drosophila S2 Gal4-VP16 UAS-luciferase, luminescence, 20 h;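 note: Gal4-VP16 expression switched on by copper sulfate through the metallothionein promoter; % is set by controls: 0 for no effect and ±100 for the full control effect; nearly all actives have a fitted effect of over 50% in size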
SW480 rereplic: inducers of DNA re-replication in SW480 colon cancer cells | SW480 DNA re-replication, Hoechst DNA content imaging, 48 h | Potency, µM (top dose mostly 46.1 µM), without a hit: at the highest dose re-replication activation, usual class: activators | hit rate 1.8% among 340,000 | AID 624297; note: % of control where 0% means no effect; nearly all actives have a fitted effect of over 55% in size
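Quantitative HTS format with DMSO vehicle controls; 48 hr drug incubation at 37 C, then 40 min Hoechst staining and scanning imager measurement at 405 nm excitation.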
* = called active by the depositor; [ ] = dose if it differs, or a comment. Rows were chosen to be rich in hits. Some 10% of all compounds tested hit in one or more screens of this group. Calls come from the whole dose curve; as a rule, active = well fitted curve in the direction sought with a large enough effect; inconclusive = small, poorly fitted or top-dose-only effect, or another doubt; inactive = no such curve, though single readings can be large; an effect the other way counts as inactive or inconclusive. Potency is the fitted concentration of half-maximal effect.

`Cc1nc2ccccn2c1C(=O)NCc1ccc2c(c1)OCO2` gave RORgamma inh inconclusive, ELG1 DNA repair 16µM*, MCF10A rereplic 2%, Gal4-VP16 FLuc inconclusive and SW480 rereplic 7%.
`Cc1ccc(C(=O)N/C(=C\c2ccc(-c3cccc([N+](=O)[O-])c3)o2)C(=O)NCCCN(C)C)cc1` gave RORgamma inh -7%, ELG1 DNA repair -1%, MCF10A rereplic 1%, Gal4-VP16 FLuc -23% and SW480 rereplic 0%.
For Cc1cc(C)nc(SCC(=O)N2CCc3ccccc32)n1 the results were MCF10A rereplic -15% and SW480 rereplic -16%.
Cc1cnc(C(=O)OC(C(=O)c2c[nH]c3ccccc23)c2ccccc2)cn1 (centres undefined) was read as ELG1 DNA repair inconclusive, MCF10A rereplic 0% and SW480 rereplic 1%.
Screening COc1cc(NS(=O)(=O)c2ccc(N/C=C(\C=O)c3nc4ccccc4o3)cc2)nc(OC)n1 returned RORgamma inh 8.9µM*, ELG1 DNA repair 12%, MCF10A rereplic inconclusive, Gal4-VP16 FLuc inconclusive and SW480 rereplic 4%.
Screening Cc1cccn2c(=O)c3cc(C#N)c(=O)n(Cc4cccnc4)c3nc12 returned RORgamma inh -40%, ELG1 DNA repair 14%, MCF10A rereplic 2.6µM*, Gal4-VP16 FLuc -4% and SW480 rereplic 8.2µM*.
For CN1CCc2c(sc3c2C(=O)NC(c2ccc(-c4ccc(Cl)cc4)o2)N3)C1 (centres undefined) the results were RORgamma inh -11%, ELG1 DNA repair inconclusive, MCF10A rereplic 23µM*, Gal4-VP16 FLuc -4% and SW480 rereplic inconclusive.
`CCOC(=O)c1cc(-c2ccncc2)nc2c1c(C)nn2-c1ccccn1` gave RORgamma inh inconclusive, ELG1 DNA repair 23µM*, MCF10A rereplic inconclusive, Gal4-VP16 FLuc -25% and SW480 rereplic 16%.
Screening Cc1sc2nc(SCC(=O)Nc3c(C)n(C)n(-c4ccccc4)c3=O)n(C)c(=O)c2c1C returned RORgamma inh 25%, ELG1 DNA repair inconclusive, MCF10A rereplic -3%, Gal4-VP16 FLuc -15% and SW480 rereplic 0%.
For CN(C1CCCCC1)S(=O)(=O)c1ccc(NC(=O)CCC(=O)O)cc1 the results were RORgamma inh -7%, ELG1 DNA repair -5%, MCF10A rereplic 3%, Gal4-VP16 FLuc -13% and SW480 rereplic 0%.
Cn1nc(C(F)(F)F)c2cc(NC(=O)OCc3ccc(F)cc3)sc21 was read as RORgamma inh inconclusive, ELG1 DNA repair -11%, MCF10A rereplic inconclusive, Gal4-VP16 FLuc -12% and SW480 rereplic -6%.
Screening COc1ccc(CCNC(=O)c2ccc(CS(=O)(=O)c3ccc(C)cc3)o2)cc1OC returned RORgamma inh -10%, ELG1 DNA repair 16µM*, MCF10A rereplic 26%, Gal4-VP16 FLuc -2% and SW480 rereplic -4%.
For CC(C(=O)O)n1c2ccccc2c2cnn(C)c(=O)c21 (centres undefined) the results were RORgamma inh 0%, ELG1 DNA repair -3%, MCF10A rereplic -7%, Gal4-VP16 FLuc -3% and SW480 rereplic 0%.
For Cc1cccc(NC(=O)C2(c3ccccc3)CC2(Cl)Cl)c1 (centres undefined) the results were RORgamma inh 3%, ELG1 DNA repair 9%, MCF10A rereplic inconclusive, Gal4-VP16 FLuc 0% and SW480 rereplic 6%.
`CCOC(=O)C1CCN(C(=O)c2ccc(Cl)c(S(=O)(=O)N3CCCC3)c2)CC1` gave RORgamma inh 13%, ELG1 DNA repair inconclusive, MCF10A rereplic 11%, Gal4-VP16 FLuc inconclusive and SW480 rereplic 1%.
`Cc1ccc(C)c(NC(=O)C2CCCN(S(=O)(=O)c3c(C)noc3/C=C/N(C)C)C2)c1` (centres undefined) gave RORgamma inh 0%, ELG1 DNA repair 0%, MCF10A rereplic 18µM*, Gal4-VP16 FLuc -6% and SW480 rereplic 19%.
`CCN(CC)CCN(C(=O)CCS(=O)(=O)c1ccccc1)c1nc2cc(C)cc(C)c2s1` gave RORgamma inh 20µM*, ELG1 DNA repair 8%, MCF10A rereplic 21%, Gal4-VP16 FLuc -29% and SW480 rereplic 30%.
